The target of one experiment is POU1 (OCT1 POU domain) (human, UniProt P14859 260-458). The experiment is described as follows: EMSA-SELEX-seq; no BOB1; 20 mM Tris-HCl pH 7.6, 140 mM NaCl, 10% glycerol, 0.5 mM EDTA, 0.05% Triton X-100, 0.1 mg/mL BSA, 0.1 mg/mL poly(dI-dC), 5 mM DTT, room temperature, 20 min; high values mean tight binding. To be noted: protein: recombinant; dsDNA, one strand shown. In short, it runs like this:
(§1)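 Binding preference is the percentage of sequenced 8-mers matching a motif pattern. Tagged POU-domain proteins expressed in E. coli BL21 were purified under denaturing conditions and renatured. For binding, 30 ng protein met 300 ng of a PCR-amplified double-stranded random 35-nt library, with or without 28 ng coactivator protein, in 20 μL Tris–HCl pH 7.6 binding buffer for 20 min at RT. Complex bands were cut from native 6% PAGE, eluted and PCR-amplified over four rounds, then Illumina-sequenced.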

In a further experiment the target is T1, POU2 (OCT2 POU domain) (human, UniProt P09086 175-386).
T1 sequence: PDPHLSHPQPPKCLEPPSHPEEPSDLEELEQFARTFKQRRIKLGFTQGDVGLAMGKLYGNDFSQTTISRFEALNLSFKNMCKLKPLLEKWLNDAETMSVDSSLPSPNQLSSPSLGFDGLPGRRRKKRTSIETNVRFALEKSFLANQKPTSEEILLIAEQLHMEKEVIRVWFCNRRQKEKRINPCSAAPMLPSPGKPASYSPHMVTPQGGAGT
The description is as above. To be noted: protein: recombinant; dsDNA, one strand shown. The procedure, abridged: as §1

Experiment [1] addresses POU1 (OCT1 POU domain);BOB1 (OBF1, OCA-B) (human;human, UniProt P14859;Q16633 260-458;1-256, |). The experiment is described as follows: EMSA-SELEX-seq; with BOB1 (ternary complex band); 20 mM Tris-HCl pH 7.6, 140 mM NaCl, 10% glycerol, 0.5 mM EDTA, 0.05% Triton X-100, 0.1 mg/mL BSA, 0.1 mg/mL poly(dI-dC), 5 mM DTT, room temperature, 20 min; high values mean tight binding. To be noted: protein: recombinant;recombinant; copies: 1;1; dsDNA, one strand shown. In short, it runs like this:
as §1
In general terms: Mobility shift assays separate free from complexed probe on a gel.

For experiment [2], the target named is T2, POU2 (OCT2 POU domain);BOB1 (OBF1, OCA-B) (human;human, UniProt P09086;Q16633 175-386;1-256, |).
T2 sequence 1: T1 sequence
T2 sequence 2: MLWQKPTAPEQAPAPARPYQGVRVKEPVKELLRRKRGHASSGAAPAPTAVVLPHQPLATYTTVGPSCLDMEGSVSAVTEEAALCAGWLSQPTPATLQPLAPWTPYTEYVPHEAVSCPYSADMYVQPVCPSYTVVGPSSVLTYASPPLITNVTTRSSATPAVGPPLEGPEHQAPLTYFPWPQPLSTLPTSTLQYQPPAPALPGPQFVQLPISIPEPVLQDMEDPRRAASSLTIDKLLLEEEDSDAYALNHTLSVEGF
The description is as above. The conditions noted are these: protein: recombinant;recombinant; copies: 1;1; dsDNA, one strand shown. The procedure, abridged:
as §1

POU1 (OCT1 POU domain), sequence (P14859 260-458): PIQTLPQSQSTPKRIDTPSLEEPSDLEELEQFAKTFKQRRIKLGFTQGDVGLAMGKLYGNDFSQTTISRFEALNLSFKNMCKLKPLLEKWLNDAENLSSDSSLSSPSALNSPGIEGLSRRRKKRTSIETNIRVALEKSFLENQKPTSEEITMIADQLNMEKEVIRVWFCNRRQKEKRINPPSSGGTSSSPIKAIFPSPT

Regarding ATTACAAA, the binding signal with POU1 (OCT1 POU domain) was 0.0919 % of ANNNNAAN 8-mers; in the experiment with POU2 (OCT2 POU domain), 0.0955 % of ANNNNAAN 8-mers; in experiment [1], 0.08 % of ANNNNAAN 8-mers; in experiment [2], 0.0685 % of ANNNNAAN 8-mers.

Consider AGGTGAAT, for which the binding signal is 0.108 % of ANNNNAAN 8-mers in the experiment with POU1 (OCT1 POU domain), 0.119 % of ANNNNAAN 8-mers in the experiment with POU2 (OCT2 POU domain), 0.071 % of ANNNNAAN 8-mers in experiment [1] and 0.102 % of ANNNNAAN 8-mers in experiment [2].

On to AACTGAAG, for which the binding signal with POU1 (OCT1 POU domain) was 0.0256 % of ANNNNAAN 8-mers; with POU2 (OCT2 POU domain), 0.0391 % of ANNNNAAN 8-mers; in experiment [1] it was 0.0215 % of ANNNNAAN 8-mers; in experiment [2] it was 0.0338 % of ANNNNAAN 8-mers.

In the case of AGGTCAAG, the binding signal is 0.0297 % of ANNNNAAN 8-mers with POU1 (OCT1 POU domain), 0.042 % of ANNNNAAN 8-mers with POU2 (OCT2 POU domain), 0.0277 % of ANNNNAAN 8-mers in experiment [1] and 0.0289 % of ANNNNAAN 8-mers in experiment [2].

Regarding ACTAAAAG, the binding signal with POU1 (OCT1 POU domain) is 0.0282 % of ANNNNAAN 8-mers; in the experiment with POU2 (OCT2 POU domain), 0.0368 % of ANNNNAAN 8-mers; in experiment [1], 0.0332 % of ANNNNAAN 8-mers; in experiment [2] it was 0.0297 % of ANNNNAAN 8-mers.

AAACCAAT: the binding signal with POU1 (OCT1 POU domain) is 0.0336 % of ANNNNAAN 8-mers; with POU2 (OCT2 POU domain), 0.0265 % of ANNNNAAN 8-mers; in experiment [1], 0.0437 % of ANNNNAAN 8-mers; in experiment [2] it was 0.0347 % of ANNNNAAN 8-mers.

In the case of AGGCGAAT, the binding signal with POU1 (OCT1 POU domain) was 0.0618 % of ANNNNAAN 8-mers; in the experiment with POU2 (OCT2 POU domain), 0.069 % of ANNNNAAN 8-mers; in experiment [1], 0.0593 % of ANNNNAAN 8-mers; in experiment [2] it was 0.0743 % of ANNNNAAN 8-mers.

For ATAGTAAC, the binding signal is 0.0282 % of ANNNNAAN 8-mers with POU1 (OCT1 POU domain), 0.0414 % of ANNNNAAN 8-mers with POU2 (OCT2 POU domain), 0.023 % of ANNNNAAN 8-mers in experiment [1] and 0.038 % of ANNNNAAN 8-mers in experiment [2].

Consider ATACTAAA, for which the binding signal with POU1 (OCT1 POU domain) is 0.0648 % of ANNNNAAN 8-mers; in the experiment with POU2 (OCT2 POU domain), 0.0886 % of ANNNNAAN 8-mers; in experiment [1] it was 0.0499 % of ANNNNAAN 8-mers; in experiment [2] it was 0.0594 % of ANNNNAAN 8-mers.

Regarding ACTAGAAT, the binding signal is 0.0473 % of ANNNNAAN 8-mers in the experiment with POU1 (OCT1 POU domain), 0.061 % of ANNNNAAN 8-mers with POU2 (OCT2 POU domain), 0.0589 % of ANNNNAAN 8-mers in experiment [1] and 0.0438 % of ANNNNAAN 8-mers in experiment [2].

Turning to ATGTAAAC, the binding signal was 0.249 % of ANNNNAAN 8-mers with POU1 (OCT1 POU domain), 0.196 % of ANNNNAAN 8-mers in the experiment with POU2 (OCT2 POU domain), 0.293 % of ANNNNAAN 8-mers in experiment [1] and 0.227 % of ANNNNAAN 8-mers in experiment [2].

Turning to ATGAGAAC, the binding signal with POU1 (OCT1 POU domain) is 0.0404 % of ANNNNAAN 8-mers; in the experiment with POU2 (OCT2 POU domain), 0.0552 % of ANNNNAAN 8-mers; in experiment [1] it was 0.03 % of ANNNNAAN 8-mers; in experiment [2], 0.0388 % of ANNNNAAN 8-mers.

AATGCAAG: the binding signal with POU1 (OCT1 POU domain) is 0.0671 % of ANNNNAAN 8-mers; with POU2 (OCT2 POU domain), 0.0512 % of ANNNNAAN 8-mers; in experiment [1], 0.0749 % of ANNNNAAN 8-mers; in experiment [2], 0.0644 % of ANNNNAAN 8-mers.

For ACGTAAAC, the binding signal is 0.0358 % of ANNNNAAN 8-mers with POU1 (OCT1 POU domain), 0.0299 % of ANNNNAAN 8-mers with POU2 (OCT2 POU domain), 0.0433 % of ANNNNAAN 8-mers in experiment [1] and 0.0405 % of ANNNNAAN 8-mers in experiment [2].

On to ATGCAAAC, for which the binding signal in the experiment with POU1 (OCT1 POU domain) is 0.543 % of ANNNNAAN 8-mers; with POU2 (OCT2 POU domain), 0.445 % of ANNNNAAN 8-mers; in experiment [1], 1.35 % of ANNNNAAN 8-mers; in experiment [2] it was 1.27 % of ANNNNAAN 8-mers.

Source of the values: paper PMC10812921, “Transcriptional Coactivator BOB1 (OBF1, OCA-B) Modulates the Specificity of DNA Recognition by the POU-Domain Factors OCT1 and OCT2 in a Monomeric Configuration”.
